Experimental findings from PubChem BioAssay (NCATS) are described below.

Results filed as inconclusive are left out. The source made the active and inactive calls. Unless noted, the call rests on the fitted dose curve; in most records, active means well fitted curve in the direction sought with a large enough effect; inconclusive means small, poorly fitted or top-dose-only effect, or another doubt; inactive means no such curve, though single readings can be large; an effect the other way counts as inactive or inconclusive.

A short description of assay [1]: Cell Viability - LYMP2-008 (AID 980). Further: on the % scale 0 is the no-effect control and ±100 the full control effect; nearly all actives have a fitted effect of over 60% in size. The gist of the method:
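LYMP2-008 lymphoblastoid cells (2500/well) plated 5 h, then treated 24 h at 37 C in complete medium. Viability read as intracellular ATP by CellTiter-Glo luminescence after 30 min at room temperature; AC50 from Hill fits.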

A short description of assay [2]: Cell Viability - LYMP2-010 (AID 981). Further: on the % scale 0 is the no-effect control and ±100 the full control effect; nearly all actives have a fitted effect of over 55% in size. The gist of the method:
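Human lymphoblastoid LYMP2-010 cells (2500/well) treated 24 h at 37 C in complete medium; viability read as intracellular ATP by CellTiter-Glo luminescence. AC50 from Hill fits of concentration-response data; tetraoctylammonium bromide positive control.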

Assay [3] can be described thus: Cell Viability - LYMP2-012 (AID 982).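 Further: cellular ATP by luciferase luminescence where a drop means cytotoxicity; cells exposed to compound for one day before reading; 0% = DMSO only and full loss = 92 µM tetraoctylammonium bromide; nearly all actives have a fitted effect of over 55% in size.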
Assay [4] can be described thus: Cell Viability - LYMP2-014 (AID 983).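 Further: plate controls were DMSO only for no effect and 92 µM tetraoctylammonium bromide for full effect; nearly all actives have a fitted effect of over 50% in size.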 The gist of the method: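 LYMP2-014 human lymphoblastoid cells, 2500/well, treated 24 h at 37 C in complete medium; viability by CellTiter-Glo ATP luminescence after 30 min at room temperature. AC50 from Hill fits of qHTS concentration-response; tetraoctylammonium bromide positive control.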
Assay [5] in a line: Cell Viability - LYMP2-016 (AID 984). Further: on the % scale 0 is the no-effect control and ±100 the full control effect; nearly all actives have a fitted effect of over 55% in size. The gist of the method: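 Acute toxicity in a Coriell human lymphoblastoid line is scored as loss of intracellular ATP over 24 h of treatment in complete medium. CellTiter-Glo signal is fitted across concentrations with the Hill equation to give AC50.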
Assay [6] in a line: Cell Viability - LYMP2-020 (AID 986).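 Further: plate controls were DMSO only for no effect and tetraoctylammonium bromide at 92 µM for full effect; nearly all actives have a fitted effect of over 55% in size.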 The gist of the method: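 Human lymphoblastoid LYMP2-020 cells (2500/well) preincubated 5 h at 37 C, then treated 24 h at 37 C. Viability measured as intracellular ATP by CellTiter-Glo luminescence after 30 min at room temperature; AC50 from Hill fits.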
Assay [7] can be described thus: Cell Viability - LYMP2-022 (AID 987). Summed up:
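LYMP2-022 lymphoblastoid cells (2500/well, complete medium) were treated with compounds for 24 hours at 37 C; intracellular ATP was then read by CellTiter-Glo luminescence after 30 min at room temperature. AC50 values were derived from Hill-equation fits.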

Assay [8] is described as follows: Cell Viability - LYMP2-024 (AID 988).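 Further: plate controls were DMSO only for no effect and 92 µM tetraoctylammonium bromide for full effect; nearly all actives have a fitted effect of over 60% in size.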 Summed up: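 Human lymphoblastoid LYMP2-024 cells (2500/well) rested 5 hr, then treated with compound for 24 hr at 37 C in complete medium. Viability was measured as intracellular ATP by CellTiter-Glo luminescence. AC50 values came from Hill-equation fits.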
A short description of assay [9]: Cell Viability - LYMP2-026 (AID 989). Further: on the % scale 0 is the no-effect control and ±100 the full control effect; nearly all actives have a fitted effect of over 50% in size. The gist of the method:
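Human lymphoblastoid LYMP2-026 cells, 2500/well, exposed to compound 24 h at 37 C in complete medium. Viability as intracellular ATP by CellTiter-Glo luminescence; AC50 from Hill fits of qHTS concentration-response.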

Assay [10] can be described thus: Cell Viability - LYMP1-002 - Assay at 24 hr (AID 993). Further: on the % scale 0 is the no-effect control and ±100 the full control effect. Summed up: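 Human lymphoblastoid LYMP1-002 cells (2500/well) treated 24 h at 37 °C; viability as intracellular ATP by CellTiter-Glo luminescence. Tetraoctylammonium bromide as positive control; AC50 from Hill-equation fits of qHTS concentration-response.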
Assay [11] can be described thus: Cell Viability - LYMP1-002 - Assay at 40 hr (AID 994).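 Further: 0% = DMSO only and full inhibition = 92 µM tetraoctylammonium bromide; nearly all actives have a fitted effect of over 60% in size.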 The gist of the method: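 LYMP1-002 human lymphoblastoid cells (2500/well, complete medium) were treated with compounds for 40 hr at 37 C. Intracellular ATP was measured by CellTiter-Glo luminescence, and AC50 values came from Hill-equation fits of concentration-response data; tetraoctylammonium bromide was the positive control.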

Assay [12] can be described thus: qHTS Assay for Lipid Storage Modulators (AID 1519; calls by dose curve; further: potency means the concentration at half of the fitted maximal effect; on activity change, negative = inhibition: on the % scale 0 is the no-effect control and ±100 the full control effect). The following applies: Drosophila S3 cells, BODIPY lipid droplet/cell ratio, laser cytometry, cells loaded with oleic acid; for activity change, negative = inhibition: at 57.5 µM (top of the series). Summed up: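 Cells seeded at 5,000 per well were treated with compounds over a concentration series and loaded with oleic acid (400 uM, as added). Lipid droplet fluorescence (488 nm excitation, 500-530 nm channel) was read by laser-scanning cytometry and normalized to 20 uM Triacsin C.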
Background: In qHTS, concentration-response curves come from the screen itself.

Assay [13] deals with DNA repair nuclease/redox regulator APEX1 (Homo sapiens) (UniProt P27695). Nature of the assay: qHTS Validation Assay for Inhibitors of the Human Apurinic/apyrimidinic Endonuclease 1 (APE1) (AID 1705;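 further: TAMRA fluorescence gain over two minutes as APE1 cuts a quenched THF abasic duplex; on the % scale 0 is the no-effect control and ±100 the full control effect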). Summed up:
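Endonuclease activity of human APE1 is followed as dequenching when the enzyme incises a tetrahydrofuran abasic site in a short duplex labelled 5'-TAMRA/3'-BHQ-2 (50 nM final), after 15 min enzyme–compound preincubation at room temperature.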

Assay [14] is described as follows: Counterscreen for APE1 Inhibitors: Fluorescent Dye Displacement Validation Assay (AID 1707).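 Further: plate controls were ThO with dsDNA and no compound for no effect and ThO without dsDNA for full effect.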 The gist of the method:
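Assay buffer: Tris-HCl pH7.5 with 50mM NaCl, 2 mM MgCl2, 0.01% Tween-20. Dye 250 nM, duplex 50 nM final. Readout: decrease in ThO endpoint fluorescence, 480 nm excitation, 540 nm emission.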
For orientation: Counterscreens check selectivity or assay interference.

Assay [15] concerns the target Endonuclease 4 (Escherichia coli (strain K12)) (UniProt P0A6C1). The assay is described as follows: Counterscreen for APE1 Inhibitors: qHTS Validation Assay for Inhibitors of Endonuclease IV (AID 1708). Further: on the % scale 0 is the no-effect control and ±100 the full control effect. The gist of the method: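 qHTS concentration-response format; LOPAC1280 tested under APE1-screen conditions. 2 nM enzyme, 15 min compound preincubation at RT, then 50 nM TAMRA/BHQ-2 abasic substrate; kinetic fluorescence read, three reads at 60 s intervals.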

Assay [16] in a line: Validation of Assay for Modulators of Lamin A Splicing (AID 1459; active means well fitted curve in the direction sought with a large enough effect in the signal ratio; the % refers to the signal ratio;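 further: cells exposed to compound for two days before reading; 0% is about no effect; ratio rise marks activators and ratio drop marks inhibitors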). The gist of the method: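 Splicing correction is reported by an EGFP-containing lamin A minigene in stably transfected S3 HeLa cells, while DsRed2 controls for viability and nonspecific signal. Cells are exposed to compounds for 48 hrs before the GFP over RFP ratio is taken.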
Assay [17] in a line: qHTS for differential inhibitors of proliferation of Plasmodium falciparum line 7G8 (AID 1815).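 Further: parasite growth measured after three days of incubation.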 Further: potency means the concentration at half of the fitted maximal effect.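 On activity change, negative = inhibition: plate controls were vehicle wells for no effect and reference inhibitor wells for full effect.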
Assay [18] concerns the target Alpha-galactosidase A (Homo sapiens) (UniProt P06280). The assay is described as follows: Counterscreen for Glucocerebrosidase Inhibitors: qHTS Assay for Human alpha-Galactosidase at pH 4.5 (AID 992). Further: 0% is about no effect. The gist of the method: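 Concentration-response curves (0.7 nM to 77 uM final) were modeled with the Hill equation to give AC50. Reactions: 2 nM enzyme, 80 uM fluorogenic alpha-galactoside, pH 4.5 citric acid buffer, 20 min, room temperature.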

In assay [19] the target is alpha-glucosidase (Oryza sativa, rice) (UniProt Q653V4). Nature of the assay: Counterscreen for Glucocerebrosidase Inhibitors: qHTS Assay for Rice alpha-Glucosidase at pH 5.0 (AID 997).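 Further: 0% = full activity with enzyme and -100% = basal without enzyme.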 The gist of the method:
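Rice alpha-glucosidase (4 nM final) with 400 uM 4-methylumbelliferyl-alpha-D-glucopyranoside in citrate buffer pH 5.0, 20 min at room temperature, stopped at pH 10; fluorescence 365/440 nm, compounds 0.7 nM–77 uM, AC50 from Hill fits.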

The target of assay [20] is Alpha-galactosidase (Coffea arabica) (UniProt Q42656). The assay is described as follows: Counterscreen for Glucocerebrosidase Inhibitors: qHTS Assay for Coffee Bean alpha-Galactosidase at pH 5.9 (AID 998).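 Further: plate controls were uninhibited enzyme for no effect and no-enzyme basal signal for full effect.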 The gist of the method:
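Compounds were titrated from 0.7 nM to 77 uM against green coffee bean alpha-galactosidase (2 nM) using 80 uM fluorogenic 4-methylumbelliferyl substrate. After 20 min at room temperature, reactions were stopped at pH 10 and read by fluorescence.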

[21] abbreviates: measured here: cell count channel max response.
[22] abbreviates: measured here: lipid channel max response.

Sequence of Alpha-galactosidase A (Homo sapiens) (P06280 whole entry, looked up): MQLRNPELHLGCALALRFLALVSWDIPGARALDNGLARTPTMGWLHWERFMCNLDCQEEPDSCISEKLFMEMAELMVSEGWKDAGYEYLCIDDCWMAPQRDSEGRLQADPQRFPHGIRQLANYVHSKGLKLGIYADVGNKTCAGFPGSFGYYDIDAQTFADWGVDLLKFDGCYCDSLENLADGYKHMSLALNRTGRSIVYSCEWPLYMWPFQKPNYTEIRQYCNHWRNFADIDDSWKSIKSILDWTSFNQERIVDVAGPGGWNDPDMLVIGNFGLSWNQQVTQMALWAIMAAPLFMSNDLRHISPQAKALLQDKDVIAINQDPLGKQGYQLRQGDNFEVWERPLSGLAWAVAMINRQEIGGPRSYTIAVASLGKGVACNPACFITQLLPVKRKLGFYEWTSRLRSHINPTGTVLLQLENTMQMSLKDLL
Sequence of Alpha-galactosidase (Coffea arabica) (Q42656 whole entry, looked up): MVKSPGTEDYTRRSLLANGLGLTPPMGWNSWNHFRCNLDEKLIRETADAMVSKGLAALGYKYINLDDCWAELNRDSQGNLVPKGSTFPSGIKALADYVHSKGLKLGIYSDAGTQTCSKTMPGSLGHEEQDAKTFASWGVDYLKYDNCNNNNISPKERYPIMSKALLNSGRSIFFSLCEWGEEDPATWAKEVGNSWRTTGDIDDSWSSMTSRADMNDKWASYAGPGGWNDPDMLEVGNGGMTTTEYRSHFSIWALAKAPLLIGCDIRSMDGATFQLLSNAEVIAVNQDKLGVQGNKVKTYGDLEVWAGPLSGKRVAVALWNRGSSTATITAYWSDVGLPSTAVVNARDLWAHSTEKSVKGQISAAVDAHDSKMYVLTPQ
Sequence of DNA repair nuclease/redox regulator APEX1 (Homo sapiens) (P27695 whole entry, looked up): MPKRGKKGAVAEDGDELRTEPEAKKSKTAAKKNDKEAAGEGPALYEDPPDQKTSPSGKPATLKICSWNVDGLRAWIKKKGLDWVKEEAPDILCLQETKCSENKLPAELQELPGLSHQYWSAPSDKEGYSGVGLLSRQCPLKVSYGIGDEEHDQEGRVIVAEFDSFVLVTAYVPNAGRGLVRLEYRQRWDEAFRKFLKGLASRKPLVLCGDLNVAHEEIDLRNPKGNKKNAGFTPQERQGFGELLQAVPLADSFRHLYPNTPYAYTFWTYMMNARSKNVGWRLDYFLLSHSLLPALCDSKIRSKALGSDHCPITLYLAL

Turning to `COc1ccc(C(c2ccc(OC)cc2)C(Cl)(Cl)Cl)cc1`, the Potency entry in assay [1], in assay [2], in assay [3], in [4], in [5] and in [6] was “inactive” in each case. The Potency entry in assay [7], in assay [8], in assay [9], in assay [10] and in [11] was “inactive” in each case. In addition, the activity change, negative = inhibition in assay [12] was 6.03% (inactive). For the same compound, the max response in assay [12] (setting [21]) turned out to be 12.8%; in assay [12] (setting [22]), 30.2%.

As for `CC(Cc1ccc(O)cc1)NCC(O)c1cc(O)cc(O)c1` (centres undefined), the Potency result in assay [13], in assay [14] and in assay [15] was “inactive” each time.

With `NC(CP(=O)(O)O)C(=O)O` (centres undefined), the call in assay [16] was inactive. The Potency result in assay [14], in assay [15] and in [17] was “inactive” throughout.

On to `CC[C@H](CO)Nc1nc(NCc2ccccc2)c2ncn(C(C)C)c2n1`, for which the Potency in assay [17] was 5.01 µM (active).

Turning to `S=C(NC1CCCCC1)N1CCC(c2cnc[nH]2)CC1`, the outcome in [18], in assay [19], in assay [20] and in assay [16] was inactive. In addition, the Potency result in [13], in assay [14] and in assay [17] was “inactive” in each case.

Regarding `NCCc1c[nH]c2ccc(O)cc12`, the compound was classed as inactive in assay [18], in [19], in assay [20] and in assay [16]. The Potency entry in assay [13], in assay [14] and in assay [17] was “inactive” throughout.

Turning to `O=C(O)CCCOc1ccc(Cl)cc1Cl`, in assay [12], the activity change, negative = inhibition was 4.8% (inactive). Moreover, the max response came out at 15.4% in assay [12] (setting [21]) and 22.4% in assay [12] (setting [22]).

As for `CN[C@@H](C)[C@H](O)c1ccccc1`, the Potency entry in [13], in assay [14] and in [15] was “inactive” throughout. Also, the Potency in assay [17] is 12.6 µM (active).

Regarding `O=S(=O)(c1ccc(Cl)cc1)c1ccc(Cl)cc1`, the Potency entry in assay [1], in assay [2], in assay [3], in assay [4], in assay [5] and in assay [6] was “inactive” throughout. In addition, the Potency entry in assay [7], in [8], in assay [9], in assay [10] and in assay [11] was “inactive” in each case.

Regarding `CC(=O)NCCc1c[nH]c2ccccc12`, the outcome in [18], in assay [19], in assay [20] and in assay [16] was inactive. Besides, the Potency result in [13], in assay [14] and in assay [15] was “inactive” throughout.

For the compound `Cc1cc(O)ccc1Cl`, the Potency entry in assay [1], in [2], in assay [3], in assay [4], in assay [5] and in [6] was “inactive” in each case. Moreover, the Potency result in assay [7], in assay [8], in assay [9], in assay [10] and in [11] was “inactive” throughout. In assay [12], the activity change, negative = inhibition is 8.09% (inactive). Also, the max response in [12] (setting [21]) is -7.09%; in assay [12] (setting [22]), 5.53%.

With `Cc1nc(-c2ccc(-c3ccc(C(=O)N4CCc5cc6c(cc54)C4(CCN(C)CC4)CO6)cc3)c(C)c2)no1`, the compound was classed as inactive in assay [18], in [19] and in assay [20]. In addition, the Potency result in assay [13], in assay [14] and in assay [15] was “inactive” throughout. Also, in assay [17], the Potency was 5.01 µM (active).

For `CCCN(CCC)C1CCc2ccc(O)cc2C1` (centres undefined), the compound was classed as inactive in assay [16]. For the same compound, the Potency result in assay [13] and in assay [14] was “inactive” each time. The Potency in assay [17] was 8.91 µM (active).

As for `CCCCCCCCCCCCCCCC[N+](C)(C)C`, the Potency in assay [12] was 11.2 µM (active). The results for the max response in assay [12] (setting [21]) and in assay [12] (setting [22]) were -15.3% and -89.4%, respectively.
